Assay results from PubChem BioAssay (NCI).
This is part of a sample that, as a whole, favours compounds with a hit. Of some 83,000 tested, about 20% had one in any assay.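 Negative percent growth values reflect cell death: -40 means 40% of the cells present at the start died, and -100 means all died.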 Active and inactive are the calls of the source. Rule for the calls: active = growth percent below 10; inactive = the rest.

Tests used:
Test in all cases: NCI-60 one-dose screen, 48 h (100 = growth as untreated, 0 = no growth, -100 = all killed)
Settings in all cases: 10 µM unless noted
T-47D breast = test system: T-47D breast
BT-549 breast = test system: BT-549 breast
MDA-MB-435 melanoma = test system: MDA-MB-435 melanoma
SW-620 colon = test system: SW-620 colon
MCF7 breast = test system: MCF7 breast
HCT-116 colon = test system: HCT-116 colon
HCC-2998 colon = test system: HCC-2998 colon
KM12 colon = test system: KM12 colon

Measured: growth

Clc1cc2c(nn1)Nc1ccccc1S2
inactive: T-47D breast 85% | BT-549 breast 103% | MDA-MB-435 melanoma 98.1% | SW-620 colon 103% | MCF7 breast 85.3% | HCT-116 colon 96.5% | HCC-2998 colon 114% | KM12 colon 102%

COC(=O)c1cc(=O)nc(N/N=C/c2ccco2)s1
inactive: T-47D breast 87.8% | BT-549 breast 109% | MDA-MB-435 melanoma 114% | SW-620 colon 108% | MCF7 breast 39.5% | HCT-116 colon 93.8% | HCC-2998 colon 102% | KM12 colon 101%

COc1ccc(C2C(C#N)=C(N)Oc3c2ccc2ccccc32)cc1 (stereo unspecified)
inactive: T-47D breast 31% | BT-549 breast 61% | SW-620 colon 19% | MCF7 breast 13.2% | HCT-116 colon 23.5% | HCC-2998 colon 74.4% | KM12 colon 29%
active: MDA-MB-435 melanoma -49.8%

COc1ccc(-c2nc(/C=C3/C(=O)Nc4ccc(F)cc43)c3ccccn23)cc1
inactive: T-47D breast 100% | BT-549 breast 104% | MDA-MB-435 melanoma 113% | SW-620 colon 87.7% | MCF7 breast 48.7% | HCT-116 colon 62% | HCC-2998 colon 104% | KM12 colon 102%

Cc1ccc(S(=O)(=O)NCCNc2nccc(-c3c(-c4cccc(N)c4)nc4sccn34)n2)cc1
inactive: T-47D breast 51.7% | BT-549 breast 87.5% | MDA-MB-435 melanoma 93.5% | SW-620 colon 123% | MCF7 breast 83.4% | HCT-116 colon 99.2% | HCC-2998 colon 132% | KM12 colon 92.2%

NC1N=C(SCC(=O)N2CCN(c3cc4c(cc3F)c(=O)c(C(=O)O)cn4C3CC3)CC2)NC(=O)/C1=C/c1ccc(Cl)cc1 (stereo unspecified)
inactive: T-47D breast 97.9% | BT-549 breast 122% | MDA-MB-435 melanoma 105% | SW-620 colon 104% | MCF7 breast 105% | HCT-116 colon 101% | HCC-2998 colon 109% | KM12 colon 107%

COc1ccc(/C=C2\Oc3cc(OCCCN4CCCC4)ccc3C2=O)c(OC)c1
inactive: T-47D breast 99% | BT-549 breast 95.4% | MDA-MB-435 melanoma 97% | SW-620 colon 33.5% | MCF7 breast 44.4% | HCT-116 colon 10.6% | HCC-2998 colon 86.3% | KM12 colon 67.1%

COc1ccccc1CNCCCN1C(=O)c2ccc3c4c(ccc(c24)C1=O)C(=O)N(CCCNCCCCNCCCN)C3=O
active: T-47D breast -36.4% | BT-549 breast -22.1% | MDA-MB-435 melanoma -13.4% | SW-620 colon -36.5% | MCF7 breast -38.4% | HCT-116 colon -2.94% | HCC-2998 colon -39% | KM12 colon -18.7%

COc1ccc(-c2cnnn2-c2nonc2-n2cccc2)cc1OC
inactive: T-47D breast 45.3% | BT-549 breast 60.1% | SW-620 colon 27% | MCF7 breast 30.4% | HCT-116 colon 35.6% | HCC-2998 colon 62% | KM12 colon 31.7%
active: MDA-MB-435 melanoma -36.9%

Cc1nc2ncccc2nc1Nc1ccc(S(=O)(=O)Nc2cncs2)cc1
inactive: T-47D breast 82.7% | BT-549 breast 83% | MDA-MB-435 melanoma 114% | SW-620 colon 102% | MCF7 breast 82.2% | HCT-116 colon 97.5% | HCC-2998 colon 95.1% | KM12 colon 97.7%

CCOC(=O)c1cn2c3c(cc(C)cc3c1=O)C(=O)/C(=C/c1ccccc1)C2
inactive: T-47D breast 81.7% | BT-549 breast 84.3% | MDA-MB-435 melanoma 107% | SW-620 colon 101% | MCF7 breast 86.7% | HCT-116 colon 86.4% | HCC-2998 colon 98.9% | KM12 colon 102%

CCO/C=N/C1=C(C#N)C(c2ccc(Cl)cc2)c2c(c3ccccc3n(C)c2=O)O1 (stereo unspecified)
active: MDA-MB-435 melanoma 1.36%
inactive: T-47D breast 65.1% | BT-549 breast 81.4% | SW-620 colon 52.1% | MCF7 breast 41.7% | HCT-116 colon 66.5% | HCC-2998 colon 84.5% | KM12 colon 69.1%

COC(OC)c1ccccc1
inactive: T-47D breast 99.4% | BT-549 breast 92.4% | MDA-MB-435 melanoma 102% | SW-620 colon 114% | MCF7 breast 99% | HCT-116 colon 98.5% | HCC-2998 colon 93.6% | KM12 colon 112%

COc1cc(/C=C/C(=O)c2cccc(-n3cc(-c4cc(OC)c(OC)c(OC)c4)[nH]c3=O)c2)cc(OC)c1OC
inactive: HCC-2998 colon 23.1%
active: T-47D breast 8.37% | BT-549 breast -2.07% | MDA-MB-435 melanoma 3.2% | SW-620 colon -47.2% | MCF7 breast -5.04% | HCT-116 colon -78.3% | KM12 colon -83.4%

COc1ccc(-c2[nH]nc(N)c2-c2cc(OC)c3c(c2)OCO3)cc1
active: MDA-MB-435 melanoma -12.8%
inactive: T-47D breast 62% | BT-549 breast 59.2% | SW-620 colon 20.5% | MCF7 breast 32.3% | HCT-116 colon 30.9% | HCC-2998 colon 44.3% | KM12 colon 27.8%

Cc1cc(N/N=C/c2nc(-c3ccccc3)oc2C)c2cc(Cl)ccc2n1
inactive: BT-549 breast 87%
active: T-47D breast -1.37% | MDA-MB-435 melanoma -95.6% | SW-620 colon -73.3% | MCF7 breast -71.9% | HCT-116 colon -94.2% | HCC-2998 colon -77.4% | KM12 colon -83.3%

CC(C)(C)OC(=O)NCCc1ccc(N=C=S)cc1
inactive: T-47D breast 41.5% | BT-549 breast 62.3% | MDA-MB-435 melanoma 71.3% | SW-620 colon 71.4% | MCF7 breast 52% | HCT-116 colon 65.5% | HCC-2998 colon 89.9% | KM12 colon 60.8%

CC(=O)Oc1cccc(S(=O)(=O)n2cc(C(=O)C(=O)Nc3ccncc3)c3ccccc32)c1
inactive: T-47D breast 73.6% | BT-549 breast 83.8% | MDA-MB-435 melanoma 38.5% | SW-620 colon 98% | MCF7 breast 79.5% | HCT-116 colon 76.6% | HCC-2998 colon 84.3% | KM12 colon 83.6%

Cc1ccc(S(=O)(=O)c2nc(-c3ccccc3)oc2S(C)(=O)=O)cc1
active: T-47D breast -42.6% | SW-620 colon -29.2% | MCF7 breast 3.86% | HCT-116 colon -61.8%
inactive: BT-549 breast 53.4% | MDA-MB-435 melanoma 59.4% | HCC-2998 colon 97.4% | KM12 colon 76.4%

O=C(C1=Cc2cc3ccccc3n2Cc2cnnn21)c1ccccc1
active: MDA-MB-435 melanoma -7.53%
inactive: T-47D breast 28.8% | BT-549 breast 37.5% | SW-620 colon 28.5% | MCF7 breast 35.2% | HCT-116 colon 26.7% | HCC-2998 colon 71.7% | KM12 colon 33.8%

COc1ccc(/C=C2\Oc3cc(OCCCN4CCCC4)ccc3C2=O)cc1
inactive: T-47D breast 94% | BT-549 breast 95.5% | MDA-MB-435 melanoma 97.6% | SW-620 colon 77.1% | MCF7 breast 69.8% | HCT-116 colon 55.7% | HCC-2998 colon 91.3% | KM12 colon 82.7%

CCO/C=N/C1=C(C#N)C(c2ccc(Cl)cc2)c2c(c3ccc(C)cc3[nH]c2=O)O1 (stereo unspecified)
inactive: T-47D breast 78.4% | BT-549 breast 86.7% | MDA-MB-435 melanoma 90.7% | SW-620 colon 84.6% | MCF7 breast 78.7% | HCT-116 colon 82.4% | HCC-2998 colon 99.5% | KM12 colon 97.1%

Clc1ccc2c(NC3CCC(NC4CCCCC4)CC3)ccnc2c1 (stereo unspecified)
inactive: T-47D breast 48.1% | BT-549 breast 86.8% | MDA-MB-435 melanoma 26.8% | SW-620 colon 32.7% | MCF7 breast 37.8% | HCT-116 colon 35.8% | HCC-2998 colon 65.2% | KM12 colon 67.2%

COc1ccc(-c2nc3sccn3c2/C=C/C(=O)c2cc(F)cc(F)c2)cc1
inactive: T-47D breast 40.5% | BT-549 breast 127% | MDA-MB-435 melanoma 94.2% | SW-620 colon 53.9% | MCF7 breast 20.3% | HCT-116 colon 53.7% | HCC-2998 colon 51.3% | KM12 colon 84.3%

c1coc(CNc2ccnc(Nc3ccc(OCCN4CCCCC4)cc3)n2)c1
inactive: T-47D breast 91.2% | BT-549 breast 97.5% | MDA-MB-435 melanoma 95.5% | SW-620 colon 98.7% | MCF7 breast 71.4% | HCT-116 colon 68.4% | HCC-2998 colon 99.5% | KM12 colon 84.8%

c1ccc(-c2cn(-c3ccccc3)c(-c3ccccc3)n2)cc1
inactive: T-47D breast 67.5% | BT-549 breast 72.5% | MDA-MB-435 melanoma 72.6% | SW-620 colon 23.2% | HCC-2998 colon 92.3% | KM12 colon 11.8%
active: MCF7 breast -31.1% | HCT-116 colon -91.4%

Nc1ccc(C(=O)CSc2nc3ccccc3[nH]2)cc1
inactive: T-47D breast 109% | BT-549 breast 94.5% | MDA-MB-435 melanoma 96.1% | SW-620 colon 101% | MCF7 breast 92.9% | HCT-116 colon 97.3% | HCC-2998 colon 100% | KM12 colon 103%

O=C1NC(=C(Cl)Cl)/C(=N/S(=O)(=O)N2CCC(C3(C(F)(F)F)N=N3)CC2)N1
active: SW-620 colon -36.4%
inactive: T-47D breast 47.5% | BT-549 breast 99.4% | MDA-MB-435 melanoma 70.7% | MCF7 breast 74.6% | HCT-116 colon 95.4% | HCC-2998 colon 60.5% | KM12 colon 93.7%

Cc1[nH]c2ccc(F)cc2c1CCNC(=O)C1CCN(C(=O)c2ccccc2)CC1
inactive: T-47D breast 68.9% [25 µM] | BT-549 breast 93.5% [25 µM] | MDA-MB-435 melanoma 96.7% [25 µM] | SW-620 colon 96.5% [25 µM] | MCF7 breast 93.9% [25 µM] | HCT-116 colon 93.3% [25 µM] | HCC-2998 colon 104% [25 µM] | KM12 colon 95.6% [25 µM]

COc1ccc(N=Cc2c(O)ccc3c2oc2cc(Cl)c(O)c(Cl)c23)cc1
inactive: T-47D breast 87.9% | BT-549 breast 53.3% | MDA-MB-435 melanoma 94% | SW-620 colon 99.2% | MCF7 breast 69.6% | HCT-116 colon 91.5% | HCC-2998 colon 88.7% | KM12 colon 104%

CCCCCCCCCCCCCCCCCCNC(=O)[C@H]1CSC(c2cccs2)N1 (stereo partly specified)
active: T-47D breast -65.7% | BT-549 breast -77.4% | MDA-MB-435 melanoma -90.3% | SW-620 colon -65.5% | MCF7 breast -70.6% | HCT-116 colon -89.6% | HCC-2998 colon -82.4% | KM12 colon -70.9%

COc1ccc(C(=O)N2NC(=O)/C(=C/c3ccc(Br)cc3)N=C2c2ccccc2)cc1
inactive: T-47D breast 85.6% | BT-549 breast 85.5% | MDA-MB-435 melanoma 90.7% | SW-620 colon 91.3% | MCF7 breast 85.1% | HCT-116 colon 75.5% | HCC-2998 colon 105% | KM12 colon 99.6%
